Only some compounds are listed: those with a hit (about 12% of all), similar ones and a draw of the others.
Lassa entry inh = inhibitors of Lassa virus binding or cell entry | Lassa virus pseudotype entry inhibition, cell reporter | Potency, µM (highest dose often 37.9 µM), actives largely listed as inhibitors | 1.2% of 300,000 active | AID 540256; calls by dose curve; tested in HEK293 cells; note: nearly all actives have a fitted effect of over 50% in size
CHX counter = counter-screen for Shiga toxin inhibitors: cycloheximide protein synthesis inhibition; cell reporter, cycloheximide protein synthesis inhibition counterscreen; max response, %; 12% of 300,000 active; AID 2314; in the data active = max response mostly above about 13%, no sharp cut-off; inactive = mostly below about 14%; note: read at 38.3 µM for the half of the compounds with a filed dose
Marburg entry inh = inhibitors of Marburg virus binding or cell entry | Marburg virus pseudotyped entry inhibition, cell reporter | Potency, µM (series often up to 37.8 µM), hits mostly inhibitors | AID 540276 | 1.8% of 300,000 active; calls by dose curve; tested in HEK293 cells
Shiga inhibitor = inhibitors of Shiga toxin in Vero cells; Vero cells, Shiga toxin protein synthesis inhibition reporter; inhibition, % at 38.7 µM; 9.2% of 290,000 active; AID 2315; in the data active = inhibition mostly above about 28%, no sharp cut-off; inactive = mostly below about 43%
Numbers stand for hits; – = inactive; ? = inconclusive; · = not tested or not shown.

SMILES	Lassa entry inh	CHX counter	Marburg entry inh	Shiga inhibitor
Cc1nc2nc(C)c(CCC(=O)NCc3ccccc3)c(C)n2n1	–	·	–	·
C[C@]12C[C@H](O)[C@@H]3c4ccc(O)cc4CCC3[C@@H]1CCC2=O (stereo partly specified)	·	–	·	–
COc1ccc(C(=O)/C=C/C(=O)N(CC(=O)NC2CCCCC2)Cc2ccccc2OC)c(O)c1	?	–	?	–
CN(C)c1ccc(NC(=O)c2ccc3c(c2)nnn3C)cc1	·	18	·	46
COc1cccc(C(=O)COc2cccc(NC(=O)c3ccco3)c2)c1	–	–	?	–
COc1ccc(CN(CC2CCCO2)C(=O)c2cc3sccc3n2C)c(OC)c1 (stereo unspecified)	?	–	?	–
Cc1ccc(C(=O)N/N=C\c2cccc(OC(=O)c3cccc(F)c3)c2)cn1	–	20	–	43
Cc1cc(-n2c(C)cc(C(=O)CSc3nnc4sc5ccccc5n34)c2C)no1	–	24	–	87
Cn1c(C(=O)NCc2ccc(F)cc2)cc2c(=O)n(C)c3ccccc3c21	–	·	–	·
O=C(Nc1ccc(Oc2ccccc2)nc1)C1CCCCN1Cc1ccc(O)cc1 (stereo unspecified)	·	20	·	–
COc1ccccc1C(=O)N/C(N)=N/c1nc2ccccc2o1	–	–	–	37
COC(=O)c1sc2nc(-c3ccco3)ccc2c1N	?	68.4	–	93.1
COc1ccc(CCNC(=O)c2cnc3ccccc3n2)cc1	–	14.5	–	–
COCCNC(=O)C(=O)N/N=C(\C)CC(=O)Nc1ccc(Cl)cc1Cl	–	–	?	–
CCOC(=O)c1ccc(NC(=O)c2ccc(C)c(S(=O)(=O)N3CCOCC3)c2)cc1	?	–	2.82µM	–
CCCOC1CCCN(C(=O)c2ccc(OC)c(OC3CCN(C(C)C)CC3)c2)C1 (stereo unspecified)	–	19	–	–
COC(=O)c1ccc(NC(=S)Nc2ccccn2)cc1	?	42	–	73
CCCCCNC(=O)c1c[nH]c2ccc(S(=O)(=O)N3CCC(C)CC3)cc2c1=O	–	·	·	·
O=C(/C=C/c1ccccc1)NC(=S)Nc1ncccn1	·	25	·	51
Cc1ccc(S(=O)(=O)N/N=C\c2cc([N+](=O)[O-])ccc2Cl)cc1	?	–	?	–
COc1ccc2cc(CN(CC3CCCO3)C(=S)NCc3ccco3)c(=O)[nH]c2c1 (stereo unspecified)	–	–	–	–
COc1cccc(C(=O)N(Cc2ccc(N(C)C)cc2)C2CCS(=O)(=O)C2)c1 (stereo unspecified)	–	–	–	–
O=C(/C=C/Nc1ccccc1F)c1ccc(Br)cc1	?	60.8	?	87.3
Cc1nc(/C(N)=N/OC(=O)c2c(-c3ccccc3Cl)noc2C)cs1	–	–	7.9µM	–
CCOC(=O)c1sc(Nc2nc3c(F)cccc3s2)cc1C	–	38.1	?	72.5
SMILES	Lassa entry inh	CHX counter	Marburg entry inh	Shiga inhibitor
COc1ccc(-c2nc(C#N)c(NCCc3ccccc3)o2)cc1	–	34	–	64
CN(C)S(=O)(=O)c1ccc(C(=O)Nc2ccc3c(c2)CCC3)cc1	·	29	·	33
CCCN(CC1CC1)C(=O)CCc1nnc(C(OC)c2ccccc2)o1 (stereo unspecified)	·	–	·	46.4
Cc1ccc(C(=O)N2c3ccccc3OCC2C)cc1 (stereo unspecified)	·	–	·	–
Cc1ccc(NC(=O)Nc2ccc3c(c2)OCO3)c(Br)c1	–	43	–	–
O=C(CCc1ccccc1)NCC1(c2ccccc2)CCCC1	?	–	5.6µM	–
CC(=O)Nc1ccc(Cc2nc3c([nH]2)c(=O)n(C)c(=O)n3C)cc1	·	–	·	–
CCOC(=O)c1[nH]c2c(c1Cc1ccccc1OC)C(=O)CC(c1ccc(OC)cc1)C2 (stereo unspecified)	–	·	?	·
O=C(CSc1ncccn1)NC(=O)Nc1ccc2c(c1)OCCO2	·	34.6	·	46.0
Cc1cccc(CN2C(=O)N/C(=C/c3cc(C)n(-c4cc(C)ccn4)c3C)C2=O)c1	11µM	–	?	–
COc1cc2c(=O)n(CCC(=O)NCC3CCCO3)c(=O)n(CC(=O)Nc3ccc(F)cc3)c2cc1OC (stereo unspecified)	?	–	?	–
COc1cccc(NC(=O)C2CCCN2C(=O)NC2CCCCC2)c1 (stereo unspecified)	·	–	–	–
CC(C)ON([C@@H](C(=O)NO)C(C)C)S(=O)(=O)c1ccc(-c2ccccc2)cc1	3.66µM	·	5.17µM	·
CCCCn1c(NC(=O)c2ccccc2Cl)c(C#N)c2nc3ccccc3nc21	–	–	21µM	–
O=C(Nc1ccccc1C(=O)NCc1ccco1)c1ccccc1	–	–	–	–
COc1ccc(C(=O)Nc2nc3ccccc3[nH]2)cc1OC	–	42	–	86
CCOc1ccc2[nH]c3c(NCCCOC)ncnc3c2c1	·	35	·	48
O=C(Nc1nc2ccccc2[nH]1)c1ccccc1OC(F)F	?	–	?	–
CCOC(=O)C1CCN(c2c([N+](=O)[O-])c(C(Cl)Cl)nn2-c2ccccc2)CC1	9.2µM	–	–	–
CCSc1nnc(NC(=O)c2cc(C)nc3ccccc23)s1	–	–	?	–
